A selection: hits, their analogues and other compounds. The true share with any hit is near 4%.
HIF-2a inh: HIF-2a reporter inhibitors, primary screen, luminescence, 786-0 RCC cells; 786-0 RCC cells HIF-2a reporter, luciferase luminescence, overnight; inhibition, % at 18.8 µM; 0.72% of 360,000 active; AID 624352, 2012;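 active = inhibition of the luminescence signal of 40% or more relative to plate controls, in a single-dose primary screen at 18.75 µM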
Peg3 prom inh: Peg3 promoter-driven luciferase inhibitors, primary screen, cell-based, HeLa, luciferase luminescence; HeLa PEG-Prom luciferase reporter, overnight; inhibition, % at 20 µM; 1.7% of 360,000 active; AID 588405, 2011;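 active = inhibition of at least 50% at 20 µM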
TWEAK-Fn14 inh: inhibitors of TWEAK-Fn14 signaling, primary screen, luciferase reporter cells, uHTS; inhibition, % at 10 µM; AID 1159606, 2016; 2% of 360,000 active; TWEAK-stimulated Fn14 reporter cells, luciferase luminescence, 8 h; in the data active = inhibition above about 50%
KKLEB tox: cytotoxicity in KKLEB CF airway cells, primary screen, cytotoxicity control for CF NF-kB inhibitor project, cell-based, uHTS, fluorescence assay plates; KKLEB CF airway cells viability, ATPlite luminescence, overnight; stronger effect = lower value; cells stimulated with P. aeruginosa culture filtrate; 0.36% of 360,000 active; AID 602141, 2011; activity change (cytotoxicity), % at 5 µM;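 active = corrected activity change at or below -50% at 5 µM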
CF NFkB block: inhibitors of PAF-induced NF-kB signaling, primary screen, cell-based, GFP fluorescence, uHTS | KKLEB NF-kB-GFP reporter, GFP fluorescence overnight | inhibition, % at 5 µM | 0.86% of 360,000 active | AID 588850, 2011;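 active = at least 50% inhibition at 5 µM, scaled per plate between neutral and stimulator controls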;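 also: PAF is a Pseudomonas aeruginosa culture filtrate used as stimulus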
TROY signal inh: inhibitors of TROY-driven NF-kB signaling, primary screen, Q293 LMP1-TROYcd cells, NF-kB luciferase, uHTS; Q293 LMP1-TROYcd NF-kB luciferase reporter, 4 h; inhibition, % at 10 µM; 0.98% of 360,000 active; AID 1347056, 2019;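 active = compounds whose plate-normalised and pattern-corrected inhibition of the luciferase reporter signal at the single screening dose is 50% or more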
Numbers stand for hits; - = inactive.

SMILES	HIF-2a inh	Peg3 prom inh	TWEAK-Fn14 inh	KKLEB tox	CF NFkB block	TROY signal inh
N#C/C(=C\c1cccc([N+](=O)[O-])c1)c1nnc2n1CCCCC2	-	-	91	-	-	82
Cc1c(C(=O)N2CCCC2)c(S(=O)(=O)N2CCN(c3ccccc3F)CC2)c(C)n1C	-	-	-	-	-	-
COc1ccc([N+](=O)[O-])cc1NC(=O)C(C)c1ccccc1 (configuration not stated)	-	-	-	-	-	-
C[C@H]1CN([C@@H](C)CO)C(=O)CCCn2nncc2CO[C@H]1CN(C)S(=O)(=O)c1ccccc1F	-	-	-	-	-	-
Cc1cc(C)cc(NC(=O)/C(C#N)=C/c2cn(CC(=O)NCc3ccco3)c3ccccc23)c1	-	74	-	-72	70	-
CCCNC(=O)c1ccc(S(=O)(=O)c2ccc(OC)cc2)c([N+](=O)[O-])c1	-	-	72	-	-	-
OC(Cc1cccc(Br)c1)c1ncc(-c2cccc(C(F)(F)F)c2)[nH]1 (configuration not stated)	-	50	-	-	-	-
Cc1cc(NC2CCCC2)n2nc(C)c(-c3ccccc3)c2n1	-	-	-	-	-	-
Cc1c(C(=O)Nc2ccc(F)cc2)oc2ccc(S(=O)(=O)N3CCC4(CC3)OCCO4)cc12	-	55.4	53.5	-	-	-
CN(C)c1cc(Nc2ccc(O)cc2)c([N+](=O)[O-])c2nonc12	-	-	-	-	-	-
COC(=O)c1cc(S(=O)(=O)Nc2c(C)cccc2C)cn1C	-	-	-	-	-	-
Cc1ccc(-c2cc3nc(NCCc4ccncc4)n(C)c(=O)c3s2)cc1	-	-	-	-	-	-
COc1ccc(CCNc2ccc(C(=O)O)cc2[N+](=O)[O-])cc1OC	-	-	-	-	-	-
CCOC(=O)CNC(=O)Cn1cnc2c(nnn2-c2ccc(F)cc2)c1=O	-	-	-	-	-	-
Nc1c(NC(=O)CC[n+]2ccccc2)cccc1[N+](=O)[O-]	-	-	52	-	-	-
CCc1nnc(NC(=O)c2ccc(Cl)c(S(=O)(=O)N3CCc4ccccc43)c2)s1	-	-	-	-	-	61
O=[N+]([O-])/C=C\c1ccc(N2CCCC2)c(F)c1	46	101	-	-	-	-
O=C(N/N=C/c1cc(Br)ccc1O)C(=O)Nc1ccccc1OC(F)(F)C(F)F	-	57	-	-	-	-
CN(CC(=O)Nc1ccc(N2CCOCC2)cc1)Cc1c(O)ccc2ccccc12	-	-	-	-	-	50.1
COC1(OC)N=C(N)C2(C#N)C(c3ccc(F)cc3)C12C#N (configuration not stated)	-	-	-	-	-	-
Cc1cc(C)n(C(C)CC(=O)Nc2ccc3c(c2)OCCO3)n1 (configuration not stated)	-	-	61	-	-	-
CCOc1ccc(S(=O)(=O)Nc2cc(SCC(=O)O)c(O)c3ccccc23)cc1	-	-	-	-	91	54
CCc1ccc(CN(C)C(=O)c2cc(COc3cccc4cnccc34)on2)cc1	-	-	57	-	-	-
COc1ccc(NC(=O)c2cc(-c3cc(C)cc(C)c3O)n[nH]2)cc1Cl	-	61	82	-	-	64
Cc1c(-c2ccccc2)c(P(=O)(N2CCOCC2)N2CCOCC2)c2ccccn12	-	-	-	-	-	-
SMILES	HIF-2a inh	Peg3 prom inh	TWEAK-Fn14 inh	KKLEB tox	CF NFkB block	TROY signal inh
COc1cccc(/C=N/NC(=O)c2cc3c(OC)ccc(OC)c3[nH]2)c1O	-	51.7	-	-	-	-
c1ccc(C2[C@H]3CN(Cc4cccnc4)[C@H](c4ccccc4)C34CC2(c2cccnc2)C4)cc1 (some centres not stated)	-	-	-	-	-	-
Nc1ccc2nc(-c3ccccc3)sc2c1	-	-	90	-	-	-
O=C(O)c1ccc(-n2cccc2/C=C2/NC(=O)N(c3ccccc3)C2=O)cc1	-	-	-	-	-	68.3
O=C(Nc1ccccc1N1CCCCC1)c1ccc([N+](=O)[O-])o1	-	-	-	-	-	-
COc1ccccc1NC(=O)C(C)OC(=O)CCNS(=O)(=O)c1ccc(C)c(C)c1 (configuration not stated)	-	-	-	-	-	-
CN(C(=O)CN1C(=O)c2ccccc2S1(=O)=O)C1CCCCC1	-	-	70	-	-	75
O=C(CCN1CCOCC1)c1ccc(N2CCCCC2)cc1	-	-	54.8	-	-	-
O=C(COC(=O)C12CC3CC(CC(O)(C3)C1)C2)Nc1ccc(Br)cc1F	-	-	-	-	-	58
O=C(O)CSCC(=O)N1CCN(c2nc3cc(Cl)ccc3s2)CC1	-	-	62	-	-	-
CC(=O)Nc1ccc(-c2cc3ccccc3o2)cc1	-	-	-	-	-	-
COc1ccc(NC(=O)CSc2nc3ccccc3c(=O)n2CCNC(C)=O)c(OC)c1	-	-	-	-	-	-
Cc1nn(-c2ccc(F)cc2)c2nc(N)c(C#N)c(-c3cccs3)c12	-	84	-	-	-	-
Cc1cc(C)nc(NC(=O)CN2C(=O)c3ccccc3S2(=O)=O)n1	-	-	-	-	-	-
CCOc1ccccc1-n1nnnc1SCC(=O)NC(=O)Nc1ccc2c(c1)OCCO2	-	-	69.6	-	-	-
CCCCCCOc1ccc(/C(C)=N/NC2=NCCN2)cc1[N+](=O)[O-]	-	111.2	-	-	-	-
O=c1c2ccccc2nnn1CSc1ccccc1F	-	-	-	-	-	-
COc1ccc(OC)c(S(=O)(=O)N2c3ccccc3CC2C)c1 (configuration not stated)	-	56	-	-	-	-
CCN1C(=O)[C@@H]2Cc3c([nH]c4ccccc34)C(c3cc(OC)c(OC)c(OC)c3)N2C1=S (some centres not stated)	-	-	-	-	-	-
CN(C)CCOC1(Cc2ccc(F)cc2)CCC(C(C)(C)C)CC1 (configuration not stated)	-	-	-	-	-	-
COc1ccc(N2CCN(C(=O)c3cc(-c4cccs4)nc4ccccc34)CC2)cc1	-	-	-	-	-	-
Cc1nn(-c2ccccc2)c2nc(C(Cl)(Cl)Cl)[nH]c(=O)c12	-	-	-	-	-	51.2
CC(C)Oc1ccc(F)cc1-c1cc(C(=O)NCc2cc(C(F)(F)F)cc(C(F)(F)F)c2)[nH]n1	-	-	51	-	-	-
